“And” between values parts separate entries of the source, which are not always exact repeats. Equal entries are not always repeated. Inconclusive results are not listed. A structure can be active in one record and inactive in another. The source made the active and inactive calls. How the source made its calls: active means hit-call score of the fitted dose curve at least 0.9, where 1 is the maximum; inconclusive means response in the unintended direction; inactive means score below 0.9.
These compounds were tested against Estrogen receptor (Homo sapiens) + Estrogen receptor beta (Homo sapiens) (UniProt P03372+Q92731) (assay: OT_ER_ERaERb_0480: Odyssey Thera (OT) 8-hour HEK293T Protein-Complementation Assay for Estrogen Receptor-alpha/-beta Heterodimer (AID 2283352)).
Chain of Estrogen receptor (Homo sapiens) + Estrogen receptor beta (Homo sapiens) (P03372 whole entry, looked up, the tested form may be a part): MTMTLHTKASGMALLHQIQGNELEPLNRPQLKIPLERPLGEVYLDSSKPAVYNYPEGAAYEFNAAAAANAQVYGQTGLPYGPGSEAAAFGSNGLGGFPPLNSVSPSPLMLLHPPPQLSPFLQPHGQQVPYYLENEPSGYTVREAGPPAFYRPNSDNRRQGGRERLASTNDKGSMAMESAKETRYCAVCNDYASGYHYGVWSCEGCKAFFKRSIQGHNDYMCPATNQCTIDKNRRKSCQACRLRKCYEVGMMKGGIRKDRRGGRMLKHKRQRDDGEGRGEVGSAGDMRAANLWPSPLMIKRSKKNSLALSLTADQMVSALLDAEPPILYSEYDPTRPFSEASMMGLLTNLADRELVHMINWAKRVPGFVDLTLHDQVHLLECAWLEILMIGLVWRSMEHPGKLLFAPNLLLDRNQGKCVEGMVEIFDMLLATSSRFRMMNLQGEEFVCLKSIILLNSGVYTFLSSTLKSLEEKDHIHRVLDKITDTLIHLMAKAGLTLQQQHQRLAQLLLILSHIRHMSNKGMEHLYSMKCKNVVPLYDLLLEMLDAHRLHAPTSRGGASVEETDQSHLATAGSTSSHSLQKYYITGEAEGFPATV
Chain of Estrogen receptor (Homo sapiens) + Estrogen receptor beta (Homo sapiens) (Q92731 whole entry, looked up, the tested form may be a part): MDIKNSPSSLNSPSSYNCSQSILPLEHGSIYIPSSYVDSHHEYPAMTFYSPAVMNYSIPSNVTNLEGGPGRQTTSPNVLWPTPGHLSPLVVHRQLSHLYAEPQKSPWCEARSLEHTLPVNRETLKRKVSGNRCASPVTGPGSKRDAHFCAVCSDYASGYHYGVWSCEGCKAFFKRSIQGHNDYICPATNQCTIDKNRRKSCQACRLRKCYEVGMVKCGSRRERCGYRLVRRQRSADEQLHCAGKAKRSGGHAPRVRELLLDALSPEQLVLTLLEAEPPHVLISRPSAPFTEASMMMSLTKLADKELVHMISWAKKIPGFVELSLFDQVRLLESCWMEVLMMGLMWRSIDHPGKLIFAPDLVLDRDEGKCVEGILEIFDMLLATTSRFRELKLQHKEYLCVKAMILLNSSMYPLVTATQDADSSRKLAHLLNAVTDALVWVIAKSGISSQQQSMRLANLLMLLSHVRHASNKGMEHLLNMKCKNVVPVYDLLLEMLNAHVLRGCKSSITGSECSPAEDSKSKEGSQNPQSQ
Method: OT_ER_ERaERb_0480 is a cell-based assay that uses HEK293T, a human kidney cell line, with measurements taken at 8 hours after chemical dosing in a 384-well plate.OT_ER_ERaERb_0480 is one of one assay component(s) measured or calculated from the OT_ER_ERaERb_0480 assay. It is designed to make measurements of protein fragment complementation, a form of binding reporter, as detected with fluorescence intensity signals by Protein-fragment Complementation technology.Data from the assay component OT_ER_ERaERb_0480 was analyzed into 1 assay endpoint. This assay endpoint, OT_ER_ERaERb_0480, was analyzed in the positive analysis fitting direction relative to DMSO as the negative control and baseline of activity. Using a type of binding reporter, measures of receptor for gain-of-signal activity can be used to understand the binding at the pathway-level as they relate to the gene ESR1 and ESR2. Furthermore, this assay endpoint can be referred to as a primary readout, because the performed assay has only produced 1 assay endpoint. To generalize the intended target to other relatable targets, this assay endpoint is annotated to the nuclear receptor intended target family, where the subfamily is steroidal.
Protein-fragment complementation assay, or PCA, is a method for the identification and quantification of protein-protein interactions. In the PCA, the proteins of interest ("bait" and "prey") are each covalently linked to fragments of a third protein (e.g. DHFR, which acts as a "reporter"). Interaction between the bait and the prey proteins brings the fragments of the reporter protein in close proximity to allow them to form a functional reporter protein whose activity can be measured. […] Fluorescent signal in the basal state of the assay is very low and is primarily punctuate and cytoplasmic. Modulation of this assay is quantified as an increase in mean fluorescence intensity in the nucleus (for agonists) or in the nucleus and cytoplasm (antagonists) relative to vehicle controls, and can be quantified on a high content imaging device or a laser scanning cytometer. The latter instrument is favored for this assay because of the rapid mode of data acquisition, the ability to acquire data from the entire cell population in a well (as opposed to a fraction of the well on the high content devices) and the larger dynamic range typically achieved with this instrument. To assess sensitivity of the ER alpha/ER beta LBD assay to ligand, cells were treated with the ER agonist 17- beta-estradiol (E2) in 10-point concentration- response format for 8 hours and monitored response on a laser scanning plate cytometer (Acumen eX3; TTP Lab Tech).
`O=C1OC2(c3ccccc31)c1cc(Br)c(O)c(Br)c1Oc1c2cc(Br)c(O)c1Br` was tested, and the AC50 was 78.2 µM (active). For `Cc1cc(CCN2CCN(c3nsc4ccccc34)CC2)cc2c1NC(=O)CC2(C)C`, the outcome was “inactive”. With `CC(C)(C)CC(C)(C)c1ccc(O)c(-n2nc3ccccc3n2)c1` the outcome was “inactive”. In the case of `CCCCC(CC)COC(=O)CCCCC(=O)OCC(CC)CCCC` (centres undefined), the outcome is reported as “inactive”. For `CCCCCCCCCCCCCCCS(=O)(=O)Oc1ccccc1`, the outcome was “inactive”. For `OCCC(F)(F)C(F)(F)C(F)(F)C(F)(F)C(F)(F)C(F)(F)F`, the outcome was “inactive”. For `CC(=O)CC(C)(C)O`, the outcome was “inactive”. `CCOC(=O)CC(O)(CC(=O)OCC)C(=O)OCC` was tested, and the outcome was “inactive”. For `CCCCCCCCOC(=O)CCCCCCCCC(=O)OCCCCCCCC`, the outcome was “inactive”. In the case of `C#C[C@]1(O)CC[C@H]2[C@@H]3CCC4=CC(=O)CC[C@@H]4[C@H]3CC[C@@]21C`, the outcome is reported as “inactive”. In the case of `NC(=O)N(O)[C@@H]1C=C[C@H](Oc2cccc(Oc3ccc(F)cc3)c2)C1`, the outcome is reported as “inactive”. In the case of `CCCCCCCC(=O)O`, the outcome is reported as “inactive”. With `C=C(C)C(=O)OCCC(F)(F)C(F)(F)C(F)(F)C(F)(F)C(F)(F)C(F)(F)F` the outcome was “inactive”. For `OCCC(F)(F)C(F)(F)C(F)(F)C(F)(F)C(F)(F)C(F)(F)C(F)(F)C(F)(F)F`, the outcome was “inactive”. For `CN(C)C=O`, the outcome was “inactive”. For `CN1CCC[C@H]1c1cccnc1`, the outcome was “inactive”. For `Oc1cccc(O)c1`, the outcome was “inactive”. `CCc1nn(C2CCCCC2)c2cc(C3(C#N)CCC(C(=O)O)CC3)ccc12` (centres undefined) was tested, and the outcome was “inactive”. For `COc1ccc([N+](=O)[O-])cc1N`, the outcome was “inactive”. In the case of `CCCCCCCCC(=O)O`, the outcome is reported as “inactive”. In the case of `O=C(O)Cc1cc(I)c(Oc2cc(I)c(O)c(I)c2)c(I)c1`, the outcome is reported as “inactive”. In the case of `CCCCC(CC)COC(=O)CCCCC(=O)OCc1ccccc1` (centres undefined), the outcome is reported as “inactive”. For `N#C[C@@H]1CC(F)(F)CN1C(=O)CNC1CC2CCC(C1)N2c1ncccn1` (some centres undefined), the outcome was “inactive”. `CC[C@H](C)[C@@H](C(=O)O)n1sc2ccccc2c1=O` was tested, and the outcome was “inactive”. In the case of `OC1CCC(C2CCCCC2)CC1` (centres undefined), the AC50 is reported as 50 µM (active) and 34.5 µM (active) and 48.7 µM (active) and the outcome is reported as “inactive”. With `C[C@@H]1C[C@H]2[C@@H]3CCC4=CC(=O)C=C[C@]4(C)[C@@]3(F)[C@@H](O)C[C@]2(C)[C@@]1(O)C(=O)COP(=O)(O)O` the outcome was “inactive”. `O=C(O)c1ccccc1C(c1ccc(O)cc1)c1ccc(O)cc1` was tested, and the outcome was “inactive”. `CCc1ccc(CCOc2ccc(CC3SC(=O)NC3=O)cc2)nc1` (centres undefined) was tested, and the outcome was “inactive”. For `CCCOC(=O)c1ccc(O)cc1`, the AC50 was 16.7 µM (active). In the case of `CC(C)(C)c1cc(C(C)(C)C)c(O)c(C(C)(C)C)c1`, the AC50 is reported as 50 µM (active). `Nc1cccc2c(N)cccc12` was tested, and the outcome was “inactive”. `COCC(C)OCC(C)O` (centres undefined) was tested, and the outcome was “inactive”. With `c1ccc2c(c1)Cc1ccccc1-2` the outcome was “inactive”.
